# High-throughput results deposited in PubChem BioAssay by National Center for Advancing Translational Sciences (NCATS).
# LmPK inh – qHTS Assay for Inhibitors of Leishmania Mexicana Pyruvate Kinase (LmPK) | purified LmPK, Kinase-Glo ATP luminescence, 1 h | 290,000 compounds, 0.37% hits | AID 1721, 2009 | Potency, µM (top dose mostly 57.5 µM), for the others: at the highest dose activity change, negative = inhibition, hits mostly inhibitors | Q27686; also: % is scaled to controls: 0 for no effect and ±100 for the full control effect
# Target sequence (Q27686 whole entry, looked up): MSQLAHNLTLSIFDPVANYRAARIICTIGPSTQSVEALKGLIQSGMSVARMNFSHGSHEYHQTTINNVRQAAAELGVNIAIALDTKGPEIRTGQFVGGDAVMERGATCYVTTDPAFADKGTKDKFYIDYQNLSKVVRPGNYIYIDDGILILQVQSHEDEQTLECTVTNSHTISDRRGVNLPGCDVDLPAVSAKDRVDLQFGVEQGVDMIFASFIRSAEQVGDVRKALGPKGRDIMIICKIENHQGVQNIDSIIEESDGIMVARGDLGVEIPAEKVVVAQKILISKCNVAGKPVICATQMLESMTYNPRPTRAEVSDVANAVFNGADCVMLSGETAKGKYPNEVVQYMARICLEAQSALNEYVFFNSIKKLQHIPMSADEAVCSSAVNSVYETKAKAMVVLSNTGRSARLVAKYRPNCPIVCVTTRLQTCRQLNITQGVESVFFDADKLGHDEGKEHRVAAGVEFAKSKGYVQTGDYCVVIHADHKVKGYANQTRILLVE
#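 Purified LmPK (0.1 nM) converted ADP (0.1 mM) to ATP with PEP (0.5 mM) in imidazole buffer pH 7.2 with KCl and MgCl2, 1 h at room temperature. ATP was read by Kinase-Glo luminescence; data normalized to uninhibited and no-enzyme controls.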
# TbPYK inhibitor – qHTS of Trypanosoma Brucei Inhibitors; pyruvate kinase (Trypanosoma brucei), Q57TT1; TbPYK enzyme, Kinase-Glo Plus ATP luminescence, 45 min; Potency, µM (series often up to 76.8 µM), for the others: at the top dose activity, negative = inhibition, hits mostly inhibitors; 410,000 compounds, 0.12% hits; AID 624173, 2012; also: % is scaled to controls: 0 for no effect and ±100 for the full control effect; nearly all actives have a fitted effect of over 50% in size
#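 In this concentration-response screen, enzyme-free wells defined baseline while DMSO plates tracked drift. Each reaction combined TbPYK, substrate, compound and 130 uM ADP for 45 min at room temperature. Kinase-Glo Plus luminescence gave the signal.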
# Sm TGR block – qHTS Assay for the Inhibitors of Schistosoma Mansoni Peroxiredoxins; purified TGR, DTNB reduction, TNB absorbance 405 nm; 360,000 compounds, 3% hits; AID 485364, 2010; Potency, µM (top dose mostly 114 µM), for inactives: at the top dose activity change, negative = inhibition, hits mostly inhibitors; also: % is scaled to controls: 0 for no effect and ±100 for the full control effect; nearly all actives have a fitted effect of over 60% in size
#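 First, TGR (20 nM dispensed) and NADPH were mixed with compound. Second, a 15 min room-temperature incubation followed. Third, further NADPH and then DTNB were added to start the reaction. Finally, TNB absorbance was monitored kinetically.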
# RE007 growth inh – qHTS Assay for Inhibitors of the HIV-1 protein Vpr. Potency, µM (doses to about 92.2 µM), without a hit: at the highest dose activity change, negative = less growth, actives largely listed as inhibitors. S. pombe RE007 Vpr strain, BacTiter-Glo ATP luminescence, 24 h. AID 651644, 2012. 360,000 compounds, 0.21% hits; active = well fitted falling curve with a large enough effect; inconclusive = small, poorly fitted or top-dose-only effect; inactive = no such curve, though single readings can be large or run the other way; also: % is scaled to controls: 0 for no effect and ±100 for the full control effect; nearly all actives have a fitted effect of over 50% in size
#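 Fission yeast RE007 carrying one integrated HIV-1 vpr copy, seeded at OD 0.01 in PMG+AL medium with 23 nL pinned compound. Grown 24 h at 30 degrees; viability read by BacTiter-Glo luminescence after 5 min.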
# NS1 function inh – qHTS Assay for Inhibitors of Influenza NS1 Protein Function; Potency, µM (titrated, usually from 46.1 µM), for the others: top-dose activity, positive = more growth; 270,000 compounds, 0.4% hits; calls by dose curve; also: actives are rising curves; nearly all actives have a fitted effect of over 50% in size
#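 A cell-based growth assay was used: compounds that relieve NS1-induced slow growth of budding yeast raise OD600. Assay medium was yeast nitrogen base with ammonium sulphate and -URA supplement, pH 6.0, with 2% galactose.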
# Giardia FBPA inh-1 – qHTS Assay for Inhibitors of Fructose-1,6-bisphosphate Aldolase from Giardia Lamblia; purified Giardia FBPA; AID 2451, 2010; Potency, µM (top dose mostly 59.6 µM), without a hit: at the top dose activity, negative = inhibition, hits mostly inhibitors; 290,000 compounds, 0.71% hits; also: % is scaled to controls: 0 for no effect and ±100 for the full control effect; nearly all actives have a fitted effect of over 55% in size
#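 40 nM FBPA preincubated 10 min at RT with compound (up to 57.5 uM final), then substrate plus GAPDH/TPI/NAD/arsenate coupling and diaphorase/resazurin added. Fluorescence read after 20 min at RT, 525/598 nm.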
# Giardia growth – qHTS Assay for Inhibitors of Fructose-1,6-bisphosphate Aldolase from Giardia Lamblia: Giardia lamblia growth inhibition; shares compounds with Giardia FBPA inh-1; Giardia lamblia trophozoite growth inhibition; Potency, µM (top dose mostly 57.5 µM), inactives show at the highest dose activity change, negative = inhibition, hits mostly inhibitors; 1,500 compounds, 5% hits; AID 2785, 2010;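 also: trophozoites exposed to compound for 48 h at 37 °C; % is scaled to controls: 0 for no effect and ±100 for the full control effect; nearly all actives have a fitted effect of over 70% in size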
# Mammalian tox – qHTS Assay for Inhibitors of Fructose-1,6-bisphosphate Aldolase from Giardia Lamblia: Mammalian cellular toxicity | shares compounds with Giardia FBPA inh-1 | mammalian cell viability counter-screen, qHTS | Potency, µM (series often up to 57.5 µM), inactives show top-dose viability change, negative = toxicity, hits mostly inhibitors | 1,500 compounds, 4% hits | AID 2786, 2010;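 also: Chinese hamster ovary cells used as mammalian cytotoxicity surrogate; viability measured as cellular ATP by luminescence; compound exposure lasted 48 h before reading; % is scaled to controls: 0 for no effect and ±100 for the full control effect; nearly all actives have a fitted effect of over 60% in size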
# Giardia FBPA inh-2 – qHTS Assay for Inhibitors of Fructose-1,6-bisphosphate Aldolase from Giardia Lamblia: Primary screen confirmation; shares compounds with Giardia FBPA inh-1; purified Giardia aldolase enzyme activity, qHTS; 1,500 compounds, 5% hits; AID 2787, 2010; Potency, µM (doses to about 57.5 µM), for inactives: at the top dose activity change, negative = inhibition, usual class: inhibitors; also: % is scaled to controls: 0 for no effect and ±100 for the full control effect; nearly all actives have a fitted effect of over 45% in size
# Rabbit aldolase – qHTS Assay for Inhibitors of Fructose-1,6-bisphosphate Aldolase from Giardia Lamblia: Rabbit FBPA Selectivity; shares compounds with Giardia FBPA inh-1; Rabbit muscle FBPA enzyme inhibition, selectivity counter-screen; Potency, µM (titrated, usually from 57.5 µM), for inactives: at the highest dose activity, negative = inhibition, usual class: inhibitors; 1,500 compounds, 4% hits; AID 2794, 2010; also: % is scaled to controls: 0 for no effect and ±100 for the full control effect; nearly all actives have a fitted effect of over 60% in size
# Target sequence (P00883 whole entry, looked up): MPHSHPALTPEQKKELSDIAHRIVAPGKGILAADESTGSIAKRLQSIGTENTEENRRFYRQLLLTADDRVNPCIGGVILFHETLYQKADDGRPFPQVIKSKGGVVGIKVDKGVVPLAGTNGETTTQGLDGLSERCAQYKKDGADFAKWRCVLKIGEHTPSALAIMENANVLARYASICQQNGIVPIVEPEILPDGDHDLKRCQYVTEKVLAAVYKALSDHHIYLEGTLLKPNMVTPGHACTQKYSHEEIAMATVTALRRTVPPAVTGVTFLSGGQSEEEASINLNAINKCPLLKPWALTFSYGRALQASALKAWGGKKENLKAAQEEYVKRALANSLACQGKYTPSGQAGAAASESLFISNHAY
# GAPDH coupling – qHTS Assay for Inhibitors of Fructose-1,6-bisphosphate Aldolase from Giardia Lamblia: Coupling assay counterscreen confirmation; shares compounds with Giardia FBPA inh-1; GAPDH coupling enzyme counterscreen, biochemical, qHTS; Potency, µM (series often up to 57.5 µM), for the others: at the top dose activity change, negative = inhibition, most hits filed as inhibitors; 1,500 compounds, 6% hits; also: % is scaled to controls: 0 for no effect and ±100 for the full control effect; nearly all actives have a fitted effect of over 55% in size
# Numbers without * were called inactive; u = inconclusive; x = not tested or not shown; [ ] = another dose, or the depositor's remark. Rows were chosen to be rich in hits. Some 3.5% of all compounds tested hit in one or more screens of this group. Unless noted, calls follow the shape of the dose curve; as a rule, active = well fitted curve in the direction sought with a large enough effect; inconclusive = small, poorly fitted or top-dose-only effect, or another doubt; inactive = no such curve, though single readings can be large; an effect the other way counts as inactive or inconclusive. Potency is read from the fitted curve at half-maximal effect.
SMILES,LmPK inh,TbPYK inhibitor,Sm TGR block,RE007 growth inh,NS1 function inh,Giardia FBPA inh-1,Giardia growth,Mammalian tox,Giardia FBPA inh-2,Rabbit aldolase,GAPDH coupling
Cc1ccc(-n2c(SCC(=O)N3CCC(C)CC3)nc3c([nH]c4ccccc43)c2=O)cc1,x,-2.3%,7.8%,x,x,x,x,x,x,x,x
NC(=O)C1CCN(CC(=O)Nc2nccs2)CC1,0.3%,4.6%,0.8%,-9.0%,6.6%,3.55µM*,u,-5.6%,-24.8%,0.6%,13.9%
Cc1cccc(N2CCN(C(=O)CN3C(=O)COc4ccc(S(=O)(=O)N5CCC(C)CC5)cc43)CC2C)c1 (stereo not drawn),x,3.4%,-2.2%,x,x,x,x,x,x,x,x
O=C(N/N=C/C=C/c1cccc([N+](=O)[O-])c1)c1ccncc1,1.9%,2.2%,-1.3%,6.5%,-1.3%,15.8µM*,28.2µM*,-4.5%,3.4%,-4.1%,4.7%
C[C@H](NC(=O)c1ccccc1)C(=O)Nc1nc(-c2ccccn2)cs1,-1.6%,-7.8%,3.2%,1.2%,x,5.61µM*,u,-13.6%,0.8%,-3.0%,-2.9%
Cc1cc(C)c(NC(=S)NCCCSC2CCCCC2)c(C)c1,1.6%,-21.4%,8.4%,-7.5%,x,15.8µM*,u,14.1%,9.0%,15.9%,-0.9%
COCC1=C(C(=O)OC(C)OC(=O)OC(C)C)N2C(=O)C(NC(=O)/C(=N/OC)c3csc(N)n3)[C@H]2SC1 (stereo partly drawn),x,-9.6%,x,x,x,x,x,x,x,x,x
CCOC(=O)Cc1csc(NC(=S)NC(=O)c2cc(OC)c(OC)c(OC)c2)n1,2.7%,-0.1%,-9.9%,21.5%,0.0%,19.9µM*,-27.3%,-7.1%,-10.7%,-2.7%,2.1%
CCCCN(Cc1ccccc1)C(=O)CN(C)S(=O)(=O)c1ccc2c(c1)c(=O)n(C)c(=O)n2C,x,5.6%,8.5%,x,x,x,x,x,x,x,x
C(=C\CSc1ncn[nH]1)/CSc1ncn[nH]1,-6.8%,0.0%,0.1%,39.5%,3.1%,u,0.4%[38.3 µM],3.6%,-1.8%,1.0%,1.9%
CN1CCN(CC(=O)Nc2ccc(S(=O)(=O)N(C)C)cc2)CC1,-10.5%,-2.3%,10.5%,1.7%,8.9%,14.1µM*,u,-9.9%,5.5%,-3.7%,0.8%
Cc1ccc(NC(=O)CN(C)C(=O)COc2cccc3cccnc23)cc1,0.0%,-2.7%,-23.2%,7.7%,-11.7%,11.2µM*,-36.8%,5.7%,12.6µM*,u,u
O=C(N/N=C/c1ccccn1)c1ccc(NC(=O)c2cccc([N+](=O)[O-])c2)cc1,4.3%,3.8%,1.1%,12.1%,x,14.1µM*,u,-9.9%,4.5%,-1.3%,-4.5%
Cc1cc(-c2ccco2)c(C#N)c2nc3ccccc3n12,-10.4%,1.2%,28.2µM*,-19.1%,-71.1%,1.26µM*,-18.6%[38.3 µM],-28.7%,u,u,u
CN(C)c1ccc(N/C=C/C(=O)C(C)(C)C)cc1,-5.6%,-17.9%,-24.8%,0.3%,-0.9%,14.1µM*,u,-17.4%,-48.6%,u,-21.2%
COCCNC(=S)N/N=C1\CC(C)CC(C)(C)C1 (stereo not drawn),1.0%,-4.3%,u,23.4%,x,17.7µM*,39.6%,-1.3%,7.2%,9.5%,14.3%
CCCC(=O)NCC(c1ccc2c(c1)OCO2)N1CCOCC1 (stereo not drawn),x,0.2%,7.4%,x,x,x,x,x,x,x,x
Cc1nnc(NC(=O)c2ccc(S(=O)(=O)N3CCc4ccccc4C3)cc2)o1,6.4%,4.9%,10.6%,18.1%,x,17.7µM*,u,0.8%,-6.6%,7.4%,5.7%
COCc1nnc(NC(=O)c2ccc(S(=O)(=O)N3CCCc4ccccc43)cc2)o1,-4.7%,0.4%,-14.3%,16.2%,x,17.7µM*,1.4%[10.4 µM],-12.5%,-2.4%,10.6%,0.0%
Cc1ccc(C2=CC(c3ccccc3)n3ncnc3N2)cc1 (stereo not drawn),x,10.1%,x,-14.0%,x,x,x,x,x,x,x
Cc1[nH]n(-c2ccccc2)c(=O)c1/C=N/Nc1nncc(-c2ccccc2)n1,-17.8%,0.5%,-15.5%,-24.0%,-7.9%,7.92µM*,u,20µM*,-16.5%,-3.2%,-7.8%
O=C(CC(NCc1ccccn1)C(=O)O)Nc1ccccc1Cl (stereo not drawn),0.2%,-11.7%,2.0%,5.2%,x,6.29µM*,u,9.3%,12.1%,2.5%,-1.1%
O=C(NCCc1ccc(Cl)cc1)c1cc(-c2ccc(Cl)cc2)n[nH]1,x,-11.6%,0.3%,x,x,x,x,x,x,x,x
CC(C)CO/N=C1/[C@H]2O[C@@H]2[C@@H](O)[C@H]2[C@H]1CCn1c(=O)n(C)c(=O)n12,x,x,x,x,x,6.0%[12.9 µM],x,x,x,x,x
CCOC(=O)C1=C(O)/C(=C\c2cccc(OC)c2)N=C1C,-3.6%,-6.3%,0.8%,-2.3%,u,0.0%,x,x,x,x,x
